Compound activity (PubChem)
Rows were chosen to be rich in hits. Some 19% of all compounds tested hit in one or more screens of this group.
HT1080NT lethal: qHTS for induction of synthetic lethality in tumor cells producing 2HG: qHTS for the HT-1080-NT fibrosarcoma cell line | 1.6% of 360,000 active | HT-1080-NT fibrosarcoma viability, CellTiter-Glo ATP luminescence, 48 h | Potency, µM (top dose mostly 46.1 µM), inactives show at the top dose activity, negative = less viability, most hits filed as cytotoxic;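 also: NT is the 2HG producing partner of a matched IDH1 knockdown line; potency is read from the fitted curve at half-maximal effect; 0% = DMSO-treated cells and -100% = media-only wells without cells; nearly all actives have a fitted effect of over 55% in size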
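HT-1080-NT fibrosarcoma cells (2HG-overproducing), 750 cells/well in RPMI with 5% FBS, dosed after 2 h and incubated 48 h at 37C. CellTiter-Glo luminescence normalized to DMSO and no-cell wells; concentration-response curves fitted and classed.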
IL1B secr inh: qHTS for Inhibitors of Inflammasome Signaling: IL-1-beta AlphaLISA Primary Screen. 4.7% of 360,000 active. AID 743279, 2014. activity change, % at 57.5 µM. THP-1 LPS/ATP IL-1B secretion, AlphaLISA, 16 h; hits give low values; in the data active = activity change below about -50%; inconclusive = mostly about -30% to -49%
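Secreted IL-1B measured by AlphaLISA bead assay after 16 h compound exposure of THP-1 cells; compounds (final up to 57.5 uM) added 1 h before LPS (250 ng/mL) and ATP (1.25 mM) stimulation; lower signal means less secretion.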
DT40 TDP1 no CPT: qHTS for Inhibitors of human tyrosyl-DNA phosphodiesterase 1 (TDP1): qHTS in cells in absence of CPT. DT40 Tdp1-/- hTDP1 cells, no CPT, ATP luminescence, 48 h. Potency, µM (top dose mostly 46.2 µM), for the others: at the highest dose activity change, negative = growth inhibition, usual class: inhibitors. 15% of 420,000 active; also: potency is read from the fitted curve at half-maximal effect; nearly all actives have a fitted effect of over 55% in size
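Seeded 400 DT40-hTDP1 cells/well (vehicle DMSO, no 20 nM CPT); pinned compounds; ≥48 hr at 37 °C; CellTiter-Glo luminescence as viability measure.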
HT1080 IDH1KD tx: qHTS for induction of synthetic lethality in tumor cells producing 2HG: qHTS for the HT-1080-IDH1KD cell line; HT-1080 IDH1 knockdown viability, ATP luminescence, 48 h; Potency, µM (series often up to 46.1 µM), without a hit: at the highest dose activity, negative = toxicity, hits mostly cytotoxic; 2% of 360,000 active;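 also: potency is read from the fitted curve at half-maximal effect; 0% = DMSO wells and -100% = cell-free medium wells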
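Cytotoxicity counter-line: IDH1KD HT-1080, 48 h, CellTiter-Glo. Curves classed by r2, magnitude and activity.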
TDP1 cell CPT: qHTS for Inhibitors of human tyrosyl-DNA phosphodiesterase 1 (TDP1): qHTS in cells in presence of CPT; 12% of 420,000 active; Potency, µM (titrated, usually from 46.2 µM), inactives show at the highest dose activity change, negative = growth inhibition, most hits filed as inhibitors; chicken DT40 Tdp1-/-;hTDP1 cells + 20 nM CPT, ATP luminescence, 48 h; also: potency is read from the fitted curve at half-maximal effect; nearly all actives have a fitted effect of over 55% in size
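Chicken DT40 Tdp1-/- cells complemented with human TDP1, 400 cells/well, exposed to compounds plus 20 nM camptothecin for at least 48 h at 37 C; viability read as ATP content by CellTiter-Glo luminescence.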
* marks the source's active call; other numbers are inactive results; ? = inconclusive; · = no result shown; ! = a repeat was not active; [ ] = another dose, or the depositor's remark. Unless noted, calls follow the shape of the dose curve; as a rule, active = well fitted curve in the direction sought with a large enough effect; inconclusive = small, poorly fitted or top-dose-only effect, or another doubt; inactive = no such curve, though single readings can be large; an effect the other way counts as inactive or inconclusive. Unless noted, % is scaled to controls: 0 for no effect and ±100 for the full control effect.

SMILES | HT1080NT lethal | IL1B secr inh | DT40 TDP1 no CPT | HT1080 IDH1KD tx | TDP1 cell CPT
COc1cccc(CNC(=O)COC(=O)CNC(=O)c2ccc(-c3ccccc3)cc2)c1 | -1.2% | -6.3 | -27.4% | 3.3% | -21.4%
CN(C)c1ccc(CNCCC(Cc2ccccc2)c2ccco2)cc1 (stereo unspecified) | 18.4µM* | -99.4* | 10.3µM* | 23.1µM* | 9.2µM*
CC(C)N(C(=O)CSc1ccc(S(=O)(=O)N2CCCCC2)cn1)C(C)C | 4.6%[9.24 µM] | -5.4 | -26.9% | -1.3% | 16.4µM*
CCc1ccc(/C=C2\SC(=S)N(CCC(=O)NCCCN3CCOCC3)C2=O)cc1 | ? | -87.9* | ? | ? | ?
COc1cc(/C=C/C(=O)OCC(=O)Nc2sc3c(c2C#N)CCC(C)C3)ccc1OCC#N (stereo unspecified) | -16.2% | 13.9 | ? | 8.4% | -28.9%
CN(C)/C=C(/C(=O)c1ccccc1)n1cncn1 | 9.9% | 23.2 | -4.1% | 13.3% | 4.5%
COc1ccc(/C=C(/C(=O)NCc2ccccc2)c2ccccc2)cc1 | -0.5% | -7.7 | 20.6µM* | 1.2% | ?
CCOC(=O)C1CCN(C(=O)Cn2nc(C)n3nc(-c4ccc(OC)cc4)cc3c2=O)CC1 | 1.5% | 9.0 | 20.6µM* | 0.2% | 23.1µM*
O=C(CN1C(=O)CSc2cc(S(=O)(=O)N3CCCCCC3)ccc21)NCCc1ccccc1 | -0.3% | -62.0* | ? | -2.7% | ?
CCOc1ccc(NC(=O)CSC2=Nc3ccccc3C3=NC(CCC(=O)NCc4cccs4)C(=O)N23)cc1 (stereo unspecified) | · | · | -12.9% | · | -2.4%
Cc1ccc(NC(=O)CN2CCCN(S(=O)(=O)c3ccc(Br)s3)CC2)cc1 | -5.7% | -28.1 | 18.4µM* | -13.0% | 18.4µM*
CCOC(=O)c1c(C)[nH]c(C)c1S(=O)(=O)N1CCC(C(=O)N2CCN(c3cccc(C)c3)C(C)C2)CC1 (stereo unspecified) | · | · | ? | · | 23.1µM*
CN(C)S(=O)(=O)c1cccc(COC(=O)CCNC(=O)c2ccc([N+](=O)[O-])cc2)c1 | 1.4% | -7.5 | -2.0% | -0.6% | 1.0%
CN(C)S(=O)(=O)c1ccc(N2CCCC2)c(C(=O)Nc2nccs2)c1 | -1.9% | -12.0 | -0.7% | -16.8% | 2.6%
COCCN(Cc1nc2ccccc2c(=O)[nH]1)C(=O)COc1ccccc1-c1ccccc1 | -19.1% | -67.6* | 23.1µM* | ? | ?
CC(C)c1ccc(NC(=O)C2(C)Cc3c(-c4cccc(C(N)=O)c4)ccnc3O2)cc1 (stereo unspecified) | ? | -69.1* | ? | ? | ?
COc1cccc(C(=O)Nc2nc(-c3ccc(S(=O)(=O)N4CCOCC4)cc3)cs2)c1 | -14.1% | ? | 11.6µM* | -12.2% | 20.6µM*
CN1CCN(C(=O)c2cc([N+](=O)[O-])ccc2Cl)CC1 | -1.7% | 19.7 | 1.4% | 5.1% | -6.8%
COC(CNC(=O)c1ccc2c(c1)nc(C)n2-c1cccc(C)c1)OC | 26.7% | 17.0 | -19.8% | 4.6% | 5.2%
Cc1cccc(-n2c(O)c(C=Nc3ccc4c(c3)OCO4)c3ccccc3c2=O)n1 | -0.2% | ? | ? | 6.2% | ?
CC(C)CCN1CCN(C2CSCCSC2)CC1CCO (stereo unspecified) | -2.8% | 15.4 | 9.1% | -0.4% | 0.9%
Cn1c(N)c(C(=O)CSc2ncn[nH]2)c(=O)n(C)c1=O | -3.2% | -11.7 | -29.5% | -2.7% | 8.7%
O=C(/C=C(/c1ccc(Cl)cc1)n1cncn1)c1ccccc1 | -6.9% | -57.6* | ? | -10.0% | ?
Cc1ccccc1-n1c(C)nnc1SC(C)C(=O)NCC1CCCO1 (stereo unspecified) | 1.8%[9.24 µM] | 19.6 | 5.8% | -4.8% | -13.9%
COc1ccc(NC(=S)NC(NC(=O)CCl)C(Cl)(Cl)Cl)c([N+](=O)[O-])c1 (stereo unspecified) | -20.2% | -50.1* | ? | -13.8% | ?
